Assay results as given in PubChem BioAssay (EPA / NIEHS).
Results filed as inconclusive are left out. More than one record can exist for a structure, and the calls need not agree. Activity calls are given as the source filed them. How the source made its calls, unless noted: active means hit-call score of the fitted dose curve at least 0.9, where 1 is the maximum; inactive means score below 0.9.

What was measured:
[1] = ATG_ERE_CIS: Attagene CIS-FACTORIAL HepG2 Assay for Estrogen Response Element (ERE) (AID 2282940); settings: HepG2 ERE cis-reporter, Attagene RNA transcript; actives raise or lower the signal
Method in brief: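 HepG2 cells transiently transfected with multiplexed cis-element reporter units, measuring endogenous transcription factor activity; ERE reporter mRNA quantified after 24 h exposure by RT-PCR, fluorescent labelling, HpaI digestion and capillary electrophoresis. Bidirectional change versus DMSO.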

[2] = biological target: human Retinoid X Receptor beta (RXRb), RXRB (gene 6257) (UniProt P28702); test: ATG_RXRb_TRANS: Attagene TRANS-FACTORIAL HepG2 Assay for human Retinoid X Receptor beta (RXRb) (AID 2283013; active means hit-call score of the fitted dose curve at least 0.9, where 1 is the maximum)
Method in brief: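 Chimeric receptor-Gal4 activity was assessed in transiently transfected human HepG2 cells after 24 h exposure. Transcripts from GAL4-UAS reporters were quantified by fluorescent RT-PCR and capillary electrophoresis, with DMSO as negative control and baseline.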

[3] = biological target: Nuclear receptor subfamily 4 group A member 2 (Homo sapiens) (UniProt P43354); test: ATG_NURR1_TRANS: Attagene TRANS-FACTORIAL HepG2 Assay for human Nuclear Receptor Related Protein 1 (NURR1) (AID 2282985; active means hit-call score of the fitted dose curve at least 0.9, where 1 is the maximum); settings: HepG2 Attagene TRANS reporter, mRNA readout
Method in brief: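 Reporter transcript induction, measured by RT-PCR with fluorescent labelling, HpaI digestion and capillary electrophoresis, after 24 hr dosing of human HepG2 cells transiently expressing an exogenous NR-Gal4 fusion with GAL4-UAS-driven reporters; DMSO as baseline.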

[4] = BSK_3C_TissueFactor: BioMAP Diversity Plus: 3C Assay for Tissue Factor Biomarker Activity (AID 2282997); settings: BioMAP 3C HUVEC, tissue factor biomarker readout; actives raise or lower the signal
Method in brief: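 Tissue Factor measured by ELISA, 24 h after treatment of primary HUVEC in the BioMAP 3C setting.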

[5] = BSK_3C_uPAR: BioMAP Diversity Plus: 3C Assay for Urokinase-type plasminogen activator receptor (uPAR) Biomarker Activity (AID 2282998); settings: BioMAP 3C HUVEC, uPAR biomarker ELISA; actives raise or lower the signal
Method in brief: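 Primary human umbilical vein endothelial cells, 3C system; surface uPAR measured by ELISA 24 h after dosing. Cytotoxicity via SRB total protein in parallel cultures; bidirectional fit against DMSO.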

[6] = BSK_4H_Eotaxin3: BioMAP Diversity Plus: 4H Assay for Eotaxin 3 Biomarker Activity (AID 2283000); settings: primary human endothelial cells (HUVEC); actives raise or lower the signal
Method in brief: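 Eotaxin-3 (CCL26) levels were measured by ELISA in HUVEC primary cultures 24 h post-dosing. Gain or loss of signal was fitted in both directions, with DMSO serving as baseline and negative control.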

[7] = read-out: Interleukin-1 alpha (IL1a), IL1A (gene 3552); test: BSK_BE3C_IL1a: BioMAP Diversity Plus: BE3C Assay for Interleukin-1 alpha (IL1a) Biomarker Activity (AID 2283016); settings: primary human bronchial epithelial cells; actives raise or lower the signal
Method in brief: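 Signal from IL-1a ELISA, taken 24 h after chemical dosing of human bronchial epithelial cells, is compared with DMSO as baseline using bidirectional curve fitting.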

[8] = read-out: Monocyte Chemoattractant Protein-1 (MCP1), CCL2 (gene 6347); test: BSK_3C_MCP1: BioMAP Diversity Plus: 3C Assay for Monocyte Chemoattractant Protein-1 (MCP1) Biomarker Activity (AID 2283017); settings: primary human endothelial cells (HUVEC); actives raise or lower the signal
Method in brief: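 Human umbilical vein endothelial cells (3C system) exposed to chemicals for 24 h; MCP-1 quantified by ELISA against the DMSO baseline with bidirectional fitting, and parallel SRB staining used to assess cytotoxicity.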

[9] = read-out: Monocyte Chemoattractant Protein-1 (MCP1), CCL2 (gene 6347); test: BSK_4H_MCP1: BioMAP Diversity Plus: 4H Assay for Monocyte Chemoattractant Protein-1 (MCP1) Biomarker Activity (AID 2283018); settings: primary human endothelial cells (HUVEC); actives raise or lower the signal
Method in brief: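 Endothelial cells from umbilical vein were treated with test chemical, then after 24 h MCP-1 levels were quantified by ELISA; endpoint values came from bidirectional fitting with DMSO as baseline of activity.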

[10] = read-out: Interleukin-1 alpha (IL1a), IL1A (gene 3552); test: BSK_LPS_IL1a: BioMAP Diversity Plus: LPS Assay for Interleukin-1 alpha (IL1a) Biomarker Activity (AID 2283080); settings: primary human HUVEC with PBMC; actives raise or lower the signal
Method in brief: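 Human umbilical vein endothelial cells co-cultured with PBMC and stimulated with LPS; IL-1a measured by ELISA 24 h after dosing. Bidirectional fitting against DMSO; cytotoxicity checked by SRB staining in parallel cultures.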

[11] = BSK_LPS_PGE2: BioMAP Diversity Plus: LPS Assay for Prostaglandin E2 (PGE2) Biomarker Activity (AID 2283082); settings: primary human HUVEC with PBMC; actives raise or lower the signal;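 on AC50: secreted prostaglandin E2 measured by ELISA in LPS-stimulated co-culture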
Method in brief: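 Compounds were added to the LPS co-culture of endothelium and PBMC, and PGE2 was measured by ELISA after 24 h. Responses in either direction were fitted with DMSO as baseline.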

[12] = biological target: Retinoic acid receptor RXR-alpha (Homo sapiens) (UniProt P19793); test: OT_NURR1_NURR1RXRa_0480: Odyssey Thera (OT) 8-hour HEK293T Protein Complementation Assay for Nurr1/retinoid X receptor (RXR) (AID 2283385; active means hit-call score of the fitted dose curve at least 0.9, where 1 is the maximum)
Method in brief: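 Interaction of bait and prey reconstitutes a functional reporter, whose fluorescence was measured in HEK293T cells dosed with compound for 8 hours. Signal gain relative to DMSO defined the single endpoint.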

[13] = biological target: Retinoic acid receptor RXR-alpha (Homo sapiens) (UniProt P19793); test: OT_NURR1_NURR1RXRa_1440: Odyssey Thera (OT) 24-hour HEK293T Protein Complementation Assay for Nurr1/retinoid X receptor (RXR) (AID 2283386; active means hit-call score of the fitted dose curve at least 0.9, where 1 is the maximum)
Method in brief: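 Steps: fragment-tagged Nurr1 and RXRα expressed in HEK293T; compounds added; after 24 h, complemented reporter quantified by fluorescence intensity; signal increase over DMSO fitted as the single endpoint.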

[14] = biological target: Peroxisome proliferator-activated receptor gamma (Homo sapiens) (UniProt P37231); test: OT_PPARg_PPARgSRC1_0480: Odyssey Thera (OT) 8-hour Protein-Complementation Assay for Peroxisome Proliferator-activated Receptor Gamma / SRC-1 Co-activator (AID 2283387; active means hit-call score of the fitted dose curve at least 0.9, where 1 is the maximum)
Method in brief: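 Read-out: 488 nm N/C fluorescence ratio from complemented Venus YFP fragments, ≥350 cells per image, gain-of-signal fitted against DMSO baseline. Fusions of PPARg/SRC-1 with IFP1/IFP2 expressed transiently in HEK293T; compounds applied 8 h.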

[15] = biological target: Peroxisome proliferator-activated receptor gamma (Homo sapiens) (UniProt P37231); test: OT_PPARg_PPARgSRC1_1440: Odyssey Thera (OT) 24-hour Protein-Complementation Assay for Peroxisome Proliferator-activated Receptor Gamma/ SRC-1 Co-activator (AID 2283388; active means hit-call score of the fitted dose curve at least 0.9, where 1 is the maximum)
Method in brief: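 HEK293T transiently transfected with PPARg/SRC-1 split-Venus YFP fusions 48 h before dosing, then treated 24 h at 37C. Fixed cells imaged; nuclear/cytoplasmic 488 nm fluorescence ratio, gain of signal versus DMSO.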

[16] = ACEA_AR_agonist_AUC_viability: ACEA Biosciences xCELLigence Real-Time Cell Analysis on Androgen Receptor Agonism for Viability (AID 2283775; active means hit-call score of the fitted dose curve at least 0.9, where 1 is the maximum)
Method in brief: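 22Rv1 cells; impedance growth kinetics; 8-pt 1:4 dilutions from 100 uM top final, ≤0.5% DMSO; n = 2; 80 h read; AUC viability, loss-of-signal vs DMSO.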

[17] = ACEA_AR_antagonist_AUC_viability: ACEA Biosciences xCELLigence Real-Time Cell Analysis on Androgen Receptor Antagonism for Viability (AID 2283776; active means hit-call score of the fitted dose curve at least 0.9, where 1 is the maximum;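 further: 22Rv1 human prostate cancer cells growing on impedance electrode plates; area under impedance growth curve at 80 h after dosing as viability; hits lower the growth signal relative to DMSO meaning cytotoxicity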)
Method in brief: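 Real-time electrical impedance tracks 22Rv1 proliferation after continuous compound exposure (top 100 uM final, 1:4 steps, 8 concentrations). The 80 h area-under-curve serves as the cytotoxicity readout relative to DMSO.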

[18] = CCTE_Harrill_HTTr_CellCount_MCF7: CCTE's Cell Proliferation Assessment for the High-Throughput Transcriptomics (HTTr) Platform, Harrill Lab (AID 2284012; active means hit-call score of the fitted dose curve at least 0.9, where 1 is the maximum;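 further: cells exposed to compound for six hours; intended direction is loss of nuclei count meaning fewer cells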)
Method in brief: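 Cell count served as viability reporter: loss of Hoechst-stained nuclei, counted by high content imaging, marks decreased growth or survival. Exposure was 6 h in MCF-7 cells across eight concentrations, with DMSO as baseline.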

[19] = biological target: Estrogen-related receptor gamma (Homo sapiens) (UniProt P62508); test: ATG_ERRg_TRANS: Attagene TRANS-FACTORIAL HepG2 Assay for human Estrogen-Related Receptor gamma (ERRg) (AID 2282977; active means hit-call score of the fitted dose curve at least 0.9, where 1 is the maximum;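 further: hits increase reporter signal over DMSO so potencies reflect activators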); settings: HepG2 Attagene TRANS reporter, ERRg transactivation
Method in brief: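 Induction of reporter transcripts through a chimeric NR-Gal4 protein is quantified in transfected human HepG2 liver cells after 24 h chemical exposure, using RT-PCR with capillary electrophoresis detection and DMSO as baseline.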

[20] = CCTE_Harrill_HTTr_Apoptosis_MCF7: CCTE's 6-hour Apoptosis Assessment for the High-Throughput Transcriptomics (HTTr) Platform, in MCF-7 cells cultured in DMEM + 10% fetal bovine serum, Harrill Lab (AID 2284011)
Method in brief: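 MCF-7 cells in DMEM + 10% FBS exposed 6 h to chemicals over an eight-point dilution series. Caspase-3/7 activation imaged by high-content CellEvent Green staining; fitted bidirectionally versus DMSO.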

Measured: AC50

Sequence of human Retinoid X Receptor beta (RXRb), RXRB (gene 6257) (P28702 whole entry, looked up, the tested form may be a part): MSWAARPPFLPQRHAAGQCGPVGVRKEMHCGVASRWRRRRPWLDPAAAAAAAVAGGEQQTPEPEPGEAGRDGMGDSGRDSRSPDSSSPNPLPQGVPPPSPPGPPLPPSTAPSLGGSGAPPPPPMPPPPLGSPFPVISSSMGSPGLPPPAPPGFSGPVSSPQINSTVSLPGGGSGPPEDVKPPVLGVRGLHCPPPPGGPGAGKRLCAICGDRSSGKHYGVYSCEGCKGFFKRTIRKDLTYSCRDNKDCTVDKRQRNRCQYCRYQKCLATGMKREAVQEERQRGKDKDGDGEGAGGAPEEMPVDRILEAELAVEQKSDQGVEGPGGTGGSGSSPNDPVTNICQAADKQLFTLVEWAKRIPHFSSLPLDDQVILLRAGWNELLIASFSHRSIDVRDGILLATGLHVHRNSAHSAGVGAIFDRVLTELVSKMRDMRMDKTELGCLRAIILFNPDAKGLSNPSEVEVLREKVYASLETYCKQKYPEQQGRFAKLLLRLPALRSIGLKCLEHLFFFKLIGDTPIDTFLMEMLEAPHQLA
Sequence of Retinoic acid receptor RXR-alpha (Homo sapiens) (P19793 whole entry, looked up, the tested form may be a part): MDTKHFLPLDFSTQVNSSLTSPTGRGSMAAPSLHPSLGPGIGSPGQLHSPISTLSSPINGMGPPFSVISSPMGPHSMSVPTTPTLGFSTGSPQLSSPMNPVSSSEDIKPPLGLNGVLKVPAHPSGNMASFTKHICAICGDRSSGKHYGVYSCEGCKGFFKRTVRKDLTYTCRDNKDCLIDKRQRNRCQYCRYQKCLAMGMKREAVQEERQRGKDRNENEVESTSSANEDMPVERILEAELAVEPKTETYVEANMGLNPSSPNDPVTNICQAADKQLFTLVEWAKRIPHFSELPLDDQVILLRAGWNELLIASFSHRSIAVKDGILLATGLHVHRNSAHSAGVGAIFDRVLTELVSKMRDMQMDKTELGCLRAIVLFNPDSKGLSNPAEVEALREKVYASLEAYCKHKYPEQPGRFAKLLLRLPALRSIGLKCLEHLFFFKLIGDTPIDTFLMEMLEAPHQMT
Sequence of Peroxisome proliferator-activated receptor gamma (Homo sapiens) (P37231 whole entry, looked up, the tested form may be a part): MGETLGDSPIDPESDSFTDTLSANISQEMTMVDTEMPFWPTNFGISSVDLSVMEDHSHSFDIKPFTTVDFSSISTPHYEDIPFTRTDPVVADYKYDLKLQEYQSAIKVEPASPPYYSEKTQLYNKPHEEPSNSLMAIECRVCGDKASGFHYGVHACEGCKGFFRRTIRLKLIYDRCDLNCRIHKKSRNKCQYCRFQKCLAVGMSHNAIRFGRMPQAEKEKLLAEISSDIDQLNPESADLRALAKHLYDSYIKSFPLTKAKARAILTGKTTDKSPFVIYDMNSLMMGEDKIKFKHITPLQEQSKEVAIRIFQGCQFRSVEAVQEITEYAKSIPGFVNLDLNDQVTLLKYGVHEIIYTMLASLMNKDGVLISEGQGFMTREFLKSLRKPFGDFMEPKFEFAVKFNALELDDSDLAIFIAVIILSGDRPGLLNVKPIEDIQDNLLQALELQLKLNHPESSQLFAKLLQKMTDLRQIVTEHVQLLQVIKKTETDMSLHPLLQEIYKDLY
Sequence of Estrogen-related receptor gamma (Homo sapiens) (P62508 whole entry, looked up, the tested form may be a part): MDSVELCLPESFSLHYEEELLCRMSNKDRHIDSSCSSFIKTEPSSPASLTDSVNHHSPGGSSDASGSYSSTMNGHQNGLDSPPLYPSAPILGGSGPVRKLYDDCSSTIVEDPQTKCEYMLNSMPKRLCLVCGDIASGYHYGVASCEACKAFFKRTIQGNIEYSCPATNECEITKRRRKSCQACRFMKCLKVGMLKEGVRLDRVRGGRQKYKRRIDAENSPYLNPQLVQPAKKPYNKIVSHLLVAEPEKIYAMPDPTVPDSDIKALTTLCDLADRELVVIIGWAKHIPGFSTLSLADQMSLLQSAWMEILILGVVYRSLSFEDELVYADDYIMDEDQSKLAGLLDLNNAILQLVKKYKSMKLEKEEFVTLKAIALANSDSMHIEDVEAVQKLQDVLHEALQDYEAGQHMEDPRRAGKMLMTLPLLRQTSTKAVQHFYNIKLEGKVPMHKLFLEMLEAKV
Sequence of Nuclear receptor subfamily 4 group A member 2 (Homo sapiens) (P43354 whole entry, looked up, the tested form may be a part): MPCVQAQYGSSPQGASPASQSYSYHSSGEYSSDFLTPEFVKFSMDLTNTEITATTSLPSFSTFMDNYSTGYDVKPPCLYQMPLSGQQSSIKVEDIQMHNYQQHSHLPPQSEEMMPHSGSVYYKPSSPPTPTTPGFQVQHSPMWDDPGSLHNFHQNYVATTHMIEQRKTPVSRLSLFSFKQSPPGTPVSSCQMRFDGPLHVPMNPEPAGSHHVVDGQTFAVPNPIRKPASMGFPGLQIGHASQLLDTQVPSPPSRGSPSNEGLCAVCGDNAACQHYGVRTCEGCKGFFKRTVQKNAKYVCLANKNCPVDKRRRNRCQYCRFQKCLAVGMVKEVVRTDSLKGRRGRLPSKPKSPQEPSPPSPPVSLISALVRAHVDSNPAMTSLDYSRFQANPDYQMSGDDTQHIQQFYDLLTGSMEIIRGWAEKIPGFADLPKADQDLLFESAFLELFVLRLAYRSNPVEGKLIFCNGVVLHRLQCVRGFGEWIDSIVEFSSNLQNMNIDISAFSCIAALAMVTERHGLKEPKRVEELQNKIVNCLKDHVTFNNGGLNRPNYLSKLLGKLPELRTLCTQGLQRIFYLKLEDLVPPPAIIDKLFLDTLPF

C=C(Cl)CCl
inactive: [1] | [2]

CC(C)(c1cc(Cl)c(O)c(Cl)c1)c1cc(Cl)c(O)c(Cl)c1
inactive: [14] | [15] | [16] | [17]
active: [3] 47.9 µM | [4] 24.2 µM | [5] 9.36 µM | [6] 32.1 µM | [2] 9.09 µM | [7] 5.29 µM | [8] 12.3 µM | [9] 20 µM | [10] 31.5 µM | [11] 22.9 µM | [12] 74.7 µM | [13] 78.1 µM

CCOC(=O)COc1ccc(Cl)cc1Cl
inactive: [12] | [13] | [18]

Cl/C=C\CCl
inactive: [2] | [18]

O=[N+]([O-])c1ccc(Cl)cc1
inactive: [3] | [4] | [5] | [6] | [7] | [8] | [9] | [10] | [11] | [13] | [16]

CCNCC
inactive: [19]

Nc1ccccc1
inactive: [12] | [13] | [14] | [15] | [16] | [17] | [20] | [18]

N#Cc1cc(I)c(O)c(I)c1
inactive: [19]

c1ccc2c(c1)CCCC2
inactive: [1] | [12] | [14] | [15] | [16] | [17]

O=C(O)C(Br)Br
inactive: [1]

Cc1cc(C)c(C2=C(OC(=O)CC(C)(C)C)C3(CCCC3)OC2=O)c(C)c1
inactive: [1] | [12] | [13] | [14] | [15] | [16] | [17]

C=CC(=O)OCCO
inactive: [3] | [16] | [17]

c1ccc(Nc2ccc3ccccc3c2)cc1
inactive: [3] | [6] | [10]
active: [1] 8.6 µM | [4] 32.9 µM | [5] 20 µM | [7] 20 µM | [8] 26 µM | [9] 30.7 µM | [11] 20 µM

CCC1CCC(=O)O1 (centres undefined)
inactive: [13] | [17]

CC=Cc1ccc2c(c1)OCO2
inactive: [2]

O=C(O)CCl
inactive: [19] | [12] | [14] | [15] | [16]

O=C1C=CC(=O)C=C1
active: [4] 33.2 µM | [5] 12.8 µM | [6] 20 µM | [7] 33 µM | [8] 20 µM | [9] 33.4 µM | [10] 30.6 µM | [11] 31.7 µM
inactive: [3] | [4] | [5] | [7] | [8] | [9] | [10] | [11] | [20] | [18]

COC(=O)COc1ccc(Cl)cc1Cl
inactive: [19]

CC(=O)c1cc2c(cc1C)C(C)(C)C(C)CC2(C)C (centres undefined)
inactive: [13] | [14] | [15] | [16] | [17] | [20] | [18]
active: [2] 5.85 µM | [12] 82.1 µM

O=[N+]([O-])c1cc(C(F)(F)F)c(Cl)c([N+](=O)[O-])c1Cl
inactive: [1]

O=C(O)c1cc[c]([Hg][Cl])cc1
inactive: [1] | [3]

CCOC(=O)C1OC1(C)c1ccccc1 (centres undefined)
inactive: [3] | [12] | [13] | [14] | [15] | [16]

CC(O)CN(CC(C)O)CC(C)O (centres undefined)
inactive: [12] | [13] | [16]

O=C1C(Cl)=C(Cl)C(=O)C(Cl)=C1Cl
active: [4] 7 µM | [5] 9.52 µM | [6] 15 µM | [7] 30.5 µM | [8] 12.4 µM | [9] 12.3 µM | [10] 14 µM
inactive: [1] | [19] | [3] | [2] | [11] | [20] | [18]

C=C(Cl)Cl
inactive: [1] | [19] | [3]

C[N+](C)(C)CC(=O)O
inactive: [1] | [20] | [18]

COCC(=O)N(c1c(C)cccc1C)N1CCOC1=O
inactive: [4] | [5] | [6] | [7] | [8] | [9] | [10] | [11]

C=COCCCl
inactive: [1] | [19] | [18]

ClC1=C(Cl)[C@]2(Cl)[C@@H]3[C@@H](Cl)[C@H](Cl)C[C@@H]3[C@@]1(Cl)C2(Cl)Cl
inactive: [1] | [19] | [2]

CC(C)CCCCCCCOP(=O)(Oc1ccccc1)Oc1ccccc1
active: [1] 27.5 µM | [4] 9.9 µM | [5] 12.1 µM | [6] 20 µM | [7] 5.34 µM | [8] 10.7 µM | [9] 4.92 µM | [10] 27.3 µM | [11] 13.6 µM

CCCCNP(N)(N)=S
inactive: [1]

CC1(C)CC(=O)CC(C)(C)N1[O]
inactive: [19]
